# Reference: the supplement of paper PMC3545927
# Some of the results follow. The true hit rate is not given.
# Biological target: furin, P09958
# Test: furin cleavage Z-score vs untreated control; higher = more cleavage, active = 3.5 or more, inactive = 1 or less, 8 variable residues between constant flanks
# In short: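 Peptides 8 residues long, fused to a cDNA oligonucleotide, were fixed to magnetic beads by the N-terminus and exposed to purified furin. The 0.01 ml reactions contained 50 mM HEPES pH 7.5 with CaCl2 and NaCl at 1:10 enzyme:substrate and ran 7.5, 15 or 30 min. For the cleavage Z-score, log counts of sequenced released DNA were compared with furin-free reactions, lowess-adjusted and scaled by median absolute deviation.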
# Chain of furin, P09958 (P09958 whole entry): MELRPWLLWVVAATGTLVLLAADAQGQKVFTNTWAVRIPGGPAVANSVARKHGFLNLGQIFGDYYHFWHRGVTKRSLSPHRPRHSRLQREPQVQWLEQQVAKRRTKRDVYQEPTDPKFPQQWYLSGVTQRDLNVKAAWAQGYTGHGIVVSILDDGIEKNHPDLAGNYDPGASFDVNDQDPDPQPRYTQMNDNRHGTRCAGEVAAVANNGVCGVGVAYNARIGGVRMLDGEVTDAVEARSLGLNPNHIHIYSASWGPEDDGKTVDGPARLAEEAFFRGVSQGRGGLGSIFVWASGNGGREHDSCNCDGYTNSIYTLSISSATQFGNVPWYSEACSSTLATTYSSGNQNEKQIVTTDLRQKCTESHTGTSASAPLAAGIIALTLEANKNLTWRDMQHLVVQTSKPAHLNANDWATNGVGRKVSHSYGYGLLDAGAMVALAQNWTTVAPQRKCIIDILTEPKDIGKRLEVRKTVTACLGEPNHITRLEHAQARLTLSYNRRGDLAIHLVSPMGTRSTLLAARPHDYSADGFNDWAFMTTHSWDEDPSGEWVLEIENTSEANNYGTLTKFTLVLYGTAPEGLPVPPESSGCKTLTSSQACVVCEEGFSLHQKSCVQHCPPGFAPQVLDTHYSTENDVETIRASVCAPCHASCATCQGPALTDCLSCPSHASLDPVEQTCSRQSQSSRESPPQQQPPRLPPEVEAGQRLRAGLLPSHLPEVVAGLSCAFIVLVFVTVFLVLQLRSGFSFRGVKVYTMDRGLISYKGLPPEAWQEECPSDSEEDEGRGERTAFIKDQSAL
Sequence,furin cleavage Z-score (7.5 min),furin cleavage Z-score (15 min),furin cleavage Z-score (30 min)
CADRLQVLDSAGNASASA [HC1398],1.26,0.665 (inactive),0.144 (inactive)
CAQFKQKALGAGNASASA [HC1024],0.453 (inactive),-0.904 (inactive),0.989 (inactive)
CANCGYRRCRAGNASASA [HC1507],-0.406 (inactive),-0.477 (inactive),0.265 (inactive)
CAPLNVRGGRAGNASASA [HC592],-0.486 (inactive),0.851 (inactive),0.124 (inactive)
CAPVSARRGRAGNASASA [HC661],3.67 (active),2.35,2.39
CAECVTSTWVAGNASASA [HC2180],0.903 (inactive),2.44,0.32 (inactive)
CAGPADGMVSAGNASASA [HC667],0.24 (inactive),0.132 (inactive),-1.59 (inactive)
CASVNRNKKSAGNASASA [FS-875],-0.482 (inactive),-0.223 (inactive),1.34
CAGPARPWKSAGNASASA [FS-127],0.451 (inactive),-1.62 (inactive),-1.1 (inactive)
CARPSRLKKFAGNASASA [FS-290],-0.934 (inactive),-0.739 (inactive),-0.88 (inactive)
CAGVARFYRSAGNASASA [FS-661],6.6 (active),7.47 (active),8.24 (active)
CAGKSRLKKSAGNASASA [FS-429],3.94 (active),3.83 (active),4.7 (active)
CAGVARVRKSAGNASASA [FS-169],7.76 (active),6.48 (active),7.18 (active)
CAGVPCHRPSAGNASASA [HC2316],0.883 (inactive),-1.9 (inactive),1.03
CAGRARCYRSAGNASASA [FS-786],5.83 (active),5.27 (active),4.62 (active)
